From PubChem BioAssay (NCATS)
Records with an inconclusive call do not appear. Calls of active or inactive are those of the source. Unless noted, calls come from the whole dose curve; as a rule, active = well fitted curve in the direction sought with a large enough effect; inconclusive = small, poorly fitted or top-dose-only effect, or another doubt; inactive = no such curve, though single readings can be large; an effect the other way counts as inactive or inconclusive. Numbered stars: 1 amine (or outer) side, 2 acyl side, 3 side chain; on linkers, the order of the positions; unused ones are H or OH. Square brackets hold non-standard residues; d marks the D form. Peptide text beside a SMILES is read from it. X1 = CCCCCCCCCC(=O)[C@H](C(=O)[*:2])[C@@H]1CNC(=O)[C@@H](N[*:1])CS1

Key:
[1] = OV-SAHO Cancer Cell Toxicity qHTS against the NCATS CANVASS Library (AID 1347348); note: nearly all actives have a fitted effect of over 55% in size; note: potency is the fitted concentration of half-maximal effect
How it was run: (§1)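 1000 cells/well; 4 h settle; 11-pnt titration; 72 h, 37 degrees C, 5% CO2; CellTiter-Glo, 15min RT; luminescence read.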

[2] = U-118MG Cancer Cell Toxicity qHTS against the NCATS CANVASS Library (AID 1347351); note: potency is the fitted concentration of half-maximal effect
How it was run: as §1

[3] = HEK-293 Cancer Cell Toxicity qHTS against the NCATS CANVASS Library (AID 1347355); note: nearly all actives have a fitted effect of over 65% in size; note: potency is the fitted concentration of half-maximal effect
How it was run: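 1000 cells/well, 4 h pre-incubation 37 °C/5% CO2; 11-pnt titration; 72 h; CellTiter-Glo 15 min RT, luminescence.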

[4] = KB-3-1 Cancer Cell Toxicity qHTS against the NCATS CANVASS Library (AID 1347366); note: series mostly up to about 46 µM; nearly all actives have a fitted effect of over 75% in size
How it was run: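 CellTiter-Glo luminescence measured viability after 72 h at 37C. KB-3-1 cells were seeded at 500 per well in DMEM/10% FBS.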

[5] = target: Nuclear receptor subfamily 1 group I member 3 (Homo sapiens) (UniProt Q14994); assay: qHTS for Constitutive Androstane Receptor (CAR) Agonist screened against the NCATS CANVASS Library (AID 1347373);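 note: every well also contained 1.5 µM PK11195 alongside the test compound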
How it was run: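 Luciferase read-out (ONE-Glo, 30 min RT) of CYP2B6-2.2kb promoter activity in double-stable HepG2-hCAR cells after 24hr compound exposure with 1.5uM PK11195 present; viability measured first by CellTiter-Fluor.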

[6] = qHTS for Hypoxia signaling pathway (HIF-1) agonists against the NCATS CANVASS Library (AID 1347375)
How it was run: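 Read-out: beta-lactamase FRET (CCF4-AM, ex 405, em 460 and 530 nm) after 2 h at room temperature. ME-180 cells stably carrying HRE-bla were treated 17 h at 37C with compounds in an 11-point concentration series.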

[7] = qHTS for H2AX Agonists against the NCATS CANVASS Library (AID 1347378); note: potency is the fitted concentration of half-maximal effect
How it was run: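 Phospho-H2AX (S139) in CHO-K1 lysates measured by HTRF, reported as 665/615 nm emission ratio after 24 hr antibody incubation at room temperature. Cells were first treated with a compound series for 3 hr at 37C (0.76% DMSO final).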

[8] = Cytotoxicity qHTS for assessment of Hepg2 cells membrane integrity screened against the NCATS CANVASS Library (AID 1347387)
How it was run: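 LDH release read by fluorescence (560 nm ex/590 nm em) after CytoTox-ONE addition and 10 min RT; signal tracks lysed cells. HepG2, 2000 cells/well, plated overnight; compound 5 hr, 37C, 5% CO2, final 0.59 nM - 46 uM, 11 points.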

[9] = qHTS assay for small molecule disruptors of mitochondrial membrane potential screened against the NCATS CANVASS Library (AID 1347389); note: nearly all actives have a fitted effect of over 60% in size; note: potency is the fitted concentration of half-maximal effect
How it was run: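 Red/green fluorescence ratio read-out: J-aggregates ex 540/em 590 nm, monomers ex 490/em 535 nm. HepG2, 1 hr compound treatment, then 30 min Mito-MPS dye at 37C. 11-pt qHTS concentration series.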

[10] = Secretion counterscreen for inhibitors of the SERCaMP assay screened against the NCATS CANVASS Library (AID 1347390);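 note: light from luciferase secreted into medium read as a measure of general secretion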; note: potency is the fitted concentration of half-maximal effect
How it was run: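 Counterscreen for secretory-pathway interference: after 4 h attachment, SH-SY5Y-GLuc cells were exposed 20 hours to compounds (final 0.001 - 77 uM), then coelenterazine added and GLuc luminescence recorded; Brefeldin A served as control.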

[11] = qHTS for activators of dead-cell proteases activity screened against the NCATS CANVASS Library (AID 1347392);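 note: luminescence from protease leaking out of membrane-damaged cells cleaving impermeant substrate; rising signal means more cytotoxicity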
How it was run: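 Cytotoxicity in HepG2 cells was assessed by released protease cleaving AAF-aminoluciferin, with luminescence as signal. Exposure lasted 5 h at 37C across an 11-point series.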

[12] = Viability qHTS for inhibitors of the SERCaMP assay screened against the NCATS CANVASS Library (AID 1347400); note: nearly all actives have a fitted effect of over 70% in size; note: potency is the fitted concentration of half-maximal effect
How it was run: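 CellTiter-Glo luminescence readout after 48 h compound exposure (11-pnt qHTS series) of SH-SY5Y-GLuc SERCaMP MJH297 cells seeded at 1000 cells/well; bortezomib positive control.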

[13] = Redox Reaction Profiling qHTS: Assay Interference Panel against the NCATS CANVASS Library (AID 1347401); note: potency is the fitted concentration of half-maximal effect
How it was run: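 Quantitative HTS over an 11-point series was run in HEPES pH 7.3 with 50 mM NaCl, 200 uM DTT and 5 uM resazurin. Initial and 15-min resorufin fluorescence readings were taken.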

[14] = target: Glucocorticoid receptor (Homo sapiens) (UniProt P04150); assay: GR-GFP Redistribution (AID 450;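 active = compounds whose dose series gives a full or clear partial fitted curve of increased nuclear translocation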; note: potency is the fitted concentration of half-maximal effect); conditions: U2OS GR-GFP nuclear translocation, laser cytometry, 2 h
[15] = target: Glucocorticoid receptor (Homo sapiens) (UniProt P04150); assay: GR-EFC Redistribution (AID 451; calls by dose curve; note: potency is the fitted concentration of half-maximal effect); conditions: CHO-K1 GR-EFC translocation, beta-gal luminescence, 2 h
How it was run: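 CHO-K1 cells stably expressing nuclear-localized β-gal enzyme acceptor and GR fused C-terminally to the enzyme donor fragment; ligand-driven nuclear translocation restores β-gal by complementation. Compounds titrated up to 46 uM final, 2 h at 37 °C; luminescence read.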

[16] = target: DNA dC->dU-editing enzyme APOBEC-3G (Homo sapiens) (UniProt Q9HC16); assay: qHTS for inhibitors of Vif-A3G interactions: Validation (AID 588379)
How it was run: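 Yellow fluorescence (Ex 488, Em 500-530) of Vif-coexpressing HeLa A3G-eYFP cells, scanned by Acumen cytometer, reports blocked A3G degradation. Cells plated at 700/well overnight at 37 deg C before compound addition, then a further overnight compound incubation at 37 deg C.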

[17] = HPAF-II 18hr Apoptosis Induction qHTS against the NCATS CANVASS Library (AID 1347360)
How it was run: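 Caspase-3/7 activation was measured with luminescent Caspase-Glo 3/7 reagent (15 min, RT) in HPAF-II cancer cells (500 cells/well). Before detection, cells had been treated for 18 h at 37 C with compounds (11 points).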

[18] = qHTS for Inflammasome Signaling Inhibitors: IL-1-beta AlphaLISA screen against the NCATS CANVASS Library (AID 1347379);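 note: human THP-1 cells primed with LPS then triggered with ATP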;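 for Potency: secreted IL-1B measured as AlphaLISA emission at 615 nm; potency is the fitted concentration of half-maximal effect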
How it was run: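 THP-1, 1 hr compound pre-incubation, then LPS 250 ng/mL + ATP 1.25 mM (final); 16 hr total with compound; IL-1B AlphaLISA, ex 680/em 615 nm; 11-point qHTS, up to 57.5 uM final.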

[19] = qHTS for Activators of p53 Stress Response Pathway screened against the NCATS CANVASS Library (AID 1347388); note: potency is the fitted concentration of half-maximal effect
How it was run: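 p53RE-bla HCT-116 cells (4000/well) were plated 5 h at 37C, exposed to compounds for 16 h at 37C over an 11-point concentration series, then loaded with CCF4 for 2 h at room temperature; 460/530 nm emission ratio read.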

[20] = qHTS for inhibitors of ER calcium dysfunction: SERCaMP assay screened against the NCATS CANVASS Library (AID 1347393); note: nearly all actives have a fitted effect of over 40% in size; note: potency is the fitted concentration of half-maximal effect
How it was run: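 qHTS in SH-SY5Y reporter cells: 16 h compound pretreatment, 4 h thapsigargin, then secreted Gaussia luciferase measured by luminescence.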

Measured: Potency

Chain of Glucocorticoid receptor (Homo sapiens) (P04150 whole entry, looked up, the tested form may be a part): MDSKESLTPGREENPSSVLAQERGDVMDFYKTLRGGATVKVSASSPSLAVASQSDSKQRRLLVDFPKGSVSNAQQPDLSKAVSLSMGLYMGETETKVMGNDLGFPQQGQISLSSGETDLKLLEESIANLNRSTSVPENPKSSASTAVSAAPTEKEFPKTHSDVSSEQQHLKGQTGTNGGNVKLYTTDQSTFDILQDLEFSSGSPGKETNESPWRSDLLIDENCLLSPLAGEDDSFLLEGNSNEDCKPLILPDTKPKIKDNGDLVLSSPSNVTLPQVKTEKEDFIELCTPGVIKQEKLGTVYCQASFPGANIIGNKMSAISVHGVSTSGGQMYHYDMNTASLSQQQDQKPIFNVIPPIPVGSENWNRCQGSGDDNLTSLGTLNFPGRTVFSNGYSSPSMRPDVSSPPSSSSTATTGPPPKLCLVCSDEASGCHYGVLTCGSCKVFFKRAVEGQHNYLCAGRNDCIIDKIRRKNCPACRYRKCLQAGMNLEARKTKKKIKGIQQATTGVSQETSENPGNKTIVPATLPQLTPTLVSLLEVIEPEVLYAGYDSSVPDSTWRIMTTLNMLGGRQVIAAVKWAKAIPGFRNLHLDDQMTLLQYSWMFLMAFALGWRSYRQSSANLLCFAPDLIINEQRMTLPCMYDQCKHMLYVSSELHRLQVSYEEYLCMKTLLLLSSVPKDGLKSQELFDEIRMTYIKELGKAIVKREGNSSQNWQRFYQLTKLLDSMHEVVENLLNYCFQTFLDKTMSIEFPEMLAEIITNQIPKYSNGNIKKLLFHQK
Chain of Nuclear receptor subfamily 1 group I member 3 (Homo sapiens) (Q14994 whole entry, looked up): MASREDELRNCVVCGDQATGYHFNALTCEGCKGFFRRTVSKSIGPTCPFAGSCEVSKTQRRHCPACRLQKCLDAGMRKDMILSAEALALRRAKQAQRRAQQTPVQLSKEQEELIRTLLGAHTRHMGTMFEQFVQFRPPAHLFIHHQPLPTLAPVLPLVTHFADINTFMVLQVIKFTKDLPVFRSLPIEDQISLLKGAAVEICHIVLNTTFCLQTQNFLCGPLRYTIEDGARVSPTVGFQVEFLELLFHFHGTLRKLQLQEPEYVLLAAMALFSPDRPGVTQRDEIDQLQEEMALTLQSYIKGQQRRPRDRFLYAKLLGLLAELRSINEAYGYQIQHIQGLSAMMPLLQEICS
Chain of DNA dC->dU-editing enzyme APOBEC-3G (Homo sapiens) (Q9HC16 whole entry, looked up): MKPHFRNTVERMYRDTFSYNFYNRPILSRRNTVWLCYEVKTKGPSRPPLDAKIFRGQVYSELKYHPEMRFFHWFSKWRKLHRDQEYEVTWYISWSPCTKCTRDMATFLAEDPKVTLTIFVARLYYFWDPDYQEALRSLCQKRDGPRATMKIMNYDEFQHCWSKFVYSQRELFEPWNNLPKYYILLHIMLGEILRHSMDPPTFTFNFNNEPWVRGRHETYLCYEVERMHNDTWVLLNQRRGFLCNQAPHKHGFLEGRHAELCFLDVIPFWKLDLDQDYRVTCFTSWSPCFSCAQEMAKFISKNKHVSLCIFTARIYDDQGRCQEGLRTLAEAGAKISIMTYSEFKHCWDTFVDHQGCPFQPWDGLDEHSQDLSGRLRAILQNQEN

Oc1ccc([C@H]2Oc3ccc(/C=C/c4cc(O)cc(O)c4)cc3C2c2cc(O)cc(O)c2)cc1 (stereo not given in full)
not listed: [14] | [15] | [16] | [17] | [18] | [19] | [20]
inactive: all other assays above

CN(C)CCCCSC(=N)N
inactive: [14] > 46 µM | [15] > 46 µM | [16]

O=c1cc(-c2ccc(O)c(O[C@@H]3O[C@H](CO)[C@@H](O)[C@H](O)[C@H]3O)c2)oc2cc(O[C@@H]3O[C@H](CO)[C@@H](O)[C@H](O)[C@H]3O)cc(O)c12
not listed: [14] | [15] | [16]
inactive: all other assays above

C=C1C(=O)O[C@H]2C[C@H](C)[C@@H]3CC(=O)C(C)=C3[C@H](O)[C@H]12
inactive: [17] | [5] | [19] | [13]
active: [1] 14.9 µM | [2] 18.8 µM | [3] 7.43 µM | [7] 17.2 µM | [18] 10.9 µM | [10] 34.3 µM | [20] 1.72 µM | [12] 21.4 µM

CCCCCCCCCC(=O)[C@@H]1C(=O)N[C@@H](CC(C)C)C(=O)N[C@H](C)C(=O)N2CCC[C@H]2C(=O)N[C@@H](C(C)C)C(=O)N[C@H]2CS[C@H]1CNC2=O (cyclo(L[dA]PV[X1]))
not listed: [14] | [15] | [16] | [20]
inactive: all other assays above

CC(C)(Br)[C@@H](Cl)C[C@H](Br)[C@](C)(Cl)/C=C/Br
inactive: [17] | [4] | [5] | [6] | [7] | [8] | [19] | [10] | [11]
active: [2] 18.8 µM | [9] 16.6 µM | [20] 21.6 µM | [13] 30.4 µM

COc1c(O)cc2oc(-c3ccccc3)cc(=O)c2c1O
active: [20] 34.3 µM
not listed: [4] | [5] | [9] | [14] | [15] | [16] | [17]
inactive: all other assays above

CN1CCc2cc3c(c4c2[C@H]1[C@@H](O)c1ccccc1-4)OCO3
inactive: [1] | [2] | [17] | [5] | [6] | [7] | [8] | [11]
active: [3] 23.5 µM | [19] 26.3 µM | [9] 11.7 µM | [20] 34.3 µM | [13] 7.64 µM
